# A selection: hits, their analogues and other compounds. The true share with any hit is near 19%.
# TDP1 cell noCPT: qHTS for Inhibitors of human tyrosyl-DNA phosphodiesterase 1 (TDP1): qHTS in cells in absence of CPT. DT40 Tdp1-/- hTDP1 cells, no CPT, ATP luminescence, 48 h. 420,000 compounds, 15% hits. Potency, µM (doses to about 46.2 µM), for inactives: at the top dose activity change, negative = growth inhibition, hits mostly inhibitors; further: nearly all actives have a fitted effect of over 55% in size
#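 Compound effects on proliferation are scored in DT40 Tdp1-/-;hTDP1 cells in the absence of CPT. ATP levels (CellTiter-Glo luminescence) are recorded after a ≥48 hr, 37 °C incubation.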
# TDP1 cell CPT: DT40-hTDP1 cell growth loss with CPT | Potency, µM (highest dose often 46.2 µM), inactives show at the highest dose activity change, negative = growth inhibition, hits mostly inhibitors | 420,000 compounds, 12% hits | chicken DT40 Tdp1-/-;hTDP1 cells + 20 nM CPT, ATP luminescence, 48 h; further: nearly all actives have a fitted effect of over 55% in size
#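 Chicken DT40 Tdp1-/- cells stably complemented with human TDP1 were seeded at 400 cells/well in medium containing 20 nM camptothecin, exposed to pin-transferred compounds, and grown at 37 °C for at least 48 hr. Viability was read as ATP luminescence.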
# HT1080 IDH1KD tx: toxicity to HT-1080 IDH1 knockdown cells (counter line); HT-1080 IDH1 knockdown viability, ATP luminescence, 48 h; Potency, µM (doses to about 46.1 µM), for the others: at the top dose activity, negative = toxicity, hits mostly cytotoxic; 360,000 compounds, 2% hits; AID 686971;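 further: 0% = DMSO wells and -100% = cell-free medium wells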
#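 Luminescent ATP read-out (CellTiter-Glo, 10 min at room temperature) after 48 h compound exposure at 37 °C gave viability of IDH1-knockdown HT-1080 cells. Activity was normalised to DMSO and cell-free wells, then fitted as concentration-response curves.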
# KB-3-1 cytotox: kills parental KB-3-1 adenocarcinoma cells | KB-3-1 viability, CellTiter-Glo ATP luminescence, 72 h | Potency, µM (highest dose often 46.1 µM), most hits filed as cytotoxic | 400,000 compounds, 1.4% hits; further: nearly all actives have a fitted effect of over 60% in size
#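 Viability of parental KB-3-1 cells, measured by CellTiter-Glo luminescence, followed a 72 h incubation at 37 °C with pinned compounds in phenol-red-free DMEM containing 10% FBS.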
# KB-V1 MDR tox: KB-V1 MDR subline cytotoxicity; KB-V1 MDR cells viability, CellTiter-Glo, 72 h; Potency, µM (top dose mostly 46.1 µM), most hits filed as cytotoxic; 400,000 compounds, 3.4% hits; further: nearly all actives have a fitted effect of over 60% in size
#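 Luminescent ATP read-out (CellTiter-Glo, 10 min) measures survival of drug-selected KB-V1 MDR cells after 72 h, 37 degrees C compound exposure. Medium: phenol-red-free DMEM, 10% FBS. Values from fitted concentration-response curves.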
# HT1080NT lethal: kills 2HG-producing HT-1080-NT fibrosarcoma cells | Potency, µM (doses to about 46.1 µM), for the others: top-dose activity, negative = less viability, hits mostly cytotoxic | AID 686970 | HT-1080-NT fibrosarcoma viability, CellTiter-Glo ATP luminescence, 48 h | 360,000 compounds, 1.6% hits;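 further: NT is the 2HG producing partner of a matched IDH1 knockdown line; 0% = DMSO-treated cells and -100% = media-only wells without cells; nearly all actives have a fitted effect of over 55% in size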
#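 Compounds were tested in concentration-response format on HT-1080-NT cells for 48 hours at 37 degrees C. Cell viability came from CellTiter-Glo luminescence; curves were classified by r2, response magnitude and activity.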
# Numbers without * were called inactive; i = inactive; ? = inconclusive; . = not tested or not shown; [ ] = dose if it differs, or a comment. The call rests on the fitted dose curve; in most records, active means well fitted curve in the direction sought with a large enough effect; inconclusive means small, poorly fitted or top-dose-only effect, or another doubt; inactive means no such curve, though single readings can be large; an effect the other way counts as inactive or inconclusive. Unless noted, on the % scale 0 is the no-effect control and ±100 the full control effect; potency means the concentration at half of the fitted maximal effect.
SMILES,TDP1 cell noCPT,TDP1 cell CPT,HT1080 IDH1KD tx,KB-3-1 cytotox,KB-V1 MDR tox,HT1080NT lethal
CC(C)CC(=O)N1C/C=C\C[C@@H](c2ccc(Cl)cc2)N(Cc2ccc(Cl)cc2)C(=O)[C@@H]1Cc1ccccc1,13µM*,10µM*,.,?,?,.
N#Cc1ccc(OCC(=O)OCC(=O)Nc2cc(C(F)(F)F)ccc2N2CCOCC2)cc1,1%,23%,-5%,i,i,2%
Cc1noc(C)c1NC(=O)N(C)C[C@H]1Oc2c(NS(=O)(=O)c3cn(C)cn3)cccc2C(=O)N([C@H](C)CO)C[C@@H]1C,6%,4%,-5%,i,i,21%
Cc1cc(C)c(C#N)c(N2CCN(C(=O)C3COc4ccccc4O3)CC2)n1 (configuration not stated),?,?,-10%,i,i,-1%
O=C(CCS(=O)(=O)c1cc(Br)cc2c1N(C(=O)C1CC1)CC2)N1CCN(c2cccc(Cl)c2)CC1,-3%,2%,.,i,?,.
COC(=O)c1ccccc1NC(=O)Cn1c(=O)n(CCC(=O)NCc2ccc3c(c2)OCO3)c(=O)c2ccccc21,?,?,.,i,i,.
Nc1cccc(Nc2nc(OC(C(F)(F)F)C(F)(F)F)nc(OC(C(F)(F)F)C(F)(F)F)n2)c1,23µM*,21µM*,?,18µM*,23µM*,?
Cc1cccc(Nc2ccc(S(=O)(=O)N3CCOCC3)cc2[N+](=O)[O-])c1,-25%,?,-11%,i,i,-1%[9.24 µM]
CCOc1ccc(/C=C(\C#N)C(=O)Nc2sc3c(c2C(=O)OC)CCC3)cc1OC,7%,3%,.,i,i,.
OC1(c2cccnc2)CCN(Cc2ccc3c(c2)CN(Cc2cc4ccccc4s2)CCO3)CC1,16µM*,-2%[9.04 µM],.,.,.,.
CCC(Oc1cc(Cl)ccc1Cl)C(=O)N1CCCN(C)CC1 (configuration not stated),-26%,-5%,3%,i,?,-2%
O=C(NCc1ccccc1)C(c1ccccc1)n1c(=O)c(-c2ccco2)nc2ccccc21 (configuration not stated),21µM*,?,3%,i,i,1%
CC(C)(C)C(=O)Nc1cccc(C(=O)c2cccc(NC(=O)C(C)(C)C)c2)c1,8.2µM*,?,-4%,i,?,-4%
Cc1ccc(NC(=O)C(Cc2ccccc2)NS(=O)(=O)c2cccc3nsnc23)c(C)c1 (configuration not stated),?,-14%,.,i,?,.
CCN(CC)CCN1c2ccccc2Sc2ccccc21,?,?,6%,i,i,-9%
CC12CCC(c3c(C(=O)Nc4nccs4)nn(-c4ccccc4)c31)C2(C)C (configuration not stated),18µM*,16µM*,14µM*,i,i,?
CCN(CC)S(=O)(=O)c1ccc(/C=C/C(=O)Nc2ccc(N3CCOCC3)cc2)cc1,21µM*,?,-15%,i,?,-27%
O=C(N[C@H]1C/C=C\C[C@H](CC(=O)N(CCO)Cc2ccccc2)C(=O)NC[C@H](c2ccccc2)OC1=O)OCC1c2ccccc2-c2ccccc21,6.5µM*,6.5µM*,4%,i,i,4%
COc1ccccc1OCC(=O)Nc1nc(C)c(C)s1,?,3%,-7%,i,?,-19%
COC(=O)N(C)C[C@@H]1OCc2cnnn2CCCC(=O)N([C@@H](C)CO)C[C@H]1C,-2%,3%,10%,i,i,10%
C=CC[C@H](CC(=O)OC(C)(C)C)C(=O)OC[C@@H]1CCCN1C(=O)[C@@H](CC=C)CC(=O)N[C@H](CO)Cc1ccccc1,?,16µM*,12%,i,i,3%
CCCCN1C(=O)C(O)(CC(=O)c2c(C)n[nH]c2C)c2cc(Br)ccc21 (configuration not stated),-20%,3%,5%,i,?,0%
COc1ccc(-c2nc3ccccc3n2OC(C)C(=O)O)cc1 (configuration not stated),-19%,-6%,17%,i,i,23%
Cc1ccc(NC(=O)C2CCCN2C(=O)OCc2ccccc2)c(O)c1 (configuration not stated),-9%,-11%,0%,i,i,-7%
O=C(COc1ccc(Cl)cc1Cl)NCc1ccco1,-7%,-19%,5%,i,i,11%
SMILES,TDP1 cell noCPT,TDP1 cell CPT,HT1080 IDH1KD tx,KB-3-1 cytotox,KB-V1 MDR tox,HT1080NT lethal
CCOC(=O)C1CCCN(c2ncnc3c2cnn3-c2ccc(Cl)cc2)C1 (configuration not stated),?,-25%,?,i,13µM*,11%
CN1CCc2nc(SCC(=O)Nc3cccc(F)c3)c(C#N)c(-c3cccs3)c2C1,?,?,-21%,i,i,-19%
CN(C)S(=O)(=O)c1cccc(NC(=S)Nc2cccc3cnccc23)c1,13µM*,16µM*,-26%,?,i,-18%
Cc1oc(-c2ccc(Cl)cc2)nc1CS(=O)CC(=O)NCCCN1CC(C)CC(C)C1 (configuration not stated),?,?,?,i,i,16µM*
O=C(O)c1ccc(Cn2cnc3c(=O)[nH]cnc32)cc1,0%,7%,10%,i,i,12%
O=C(Nc1nc2ccccc2[nH]1)c1cccc(F)c1,16µM*,?,?,i,i,-28%
O=C(c1ccc2c(Cl)c3c(nc2c1)CCCC3)N1CCN(c2ccccc2)CC1,-10%,1%,.,i,i,.
COCC1CCCN(Cc2nc(C(c3ccccc3)c3ccccc3)no2)C1 (configuration not stated),18µM*,?,-3%,i,i,-2%
COc1ccc(NC(=O)c2ccc(N3C(=O)C4CC=C(Cl)CC4C3=O)cc2)cc1 (configuration not stated),29µM*,-26%,-23%,i,i,-23%
Cc1onc(-c2c(Cl)cccc2Cl)c1C(=O)c1ccccc1,21µM*,23µM*,-8%,i,i,-2%
CC[N+](CC)(CC)c1ccc(/C=C/c2ccc3ccccc3n2)cc1,0.071µM*,0.089µM*,.,1.8µM*,i,.
Cc1ccnc(N2CCCC(C(=O)Nc3nnc(C)s3)C2)n1 (configuration not stated),-13%,-10%,-8%,i,i,16%
COc1cccc(CNS(=O)(=O)c2cc(-c3cc(C)no3)ccc2C(C)C)c1,?,21µM*,?,i,?,-16%

# High-throughput results (PubChem)
